Bioassay records (PubChem BioAssay)
TDP-43 yeast inh: TDP-43 toxicity inhibition in yeast; TDP-43 expressing yeast growth rescue, BacTiter-Glo, 24 h; Potency, µM (doses to about 46.1 µM), for the others: top-dose growth rescue (activation), usual class: activators; 410,000 tested, 1.8% active; AID 652104; note: potency is the fitted concentration of half-maximal effect; % of control where 0% means no effect; nearly all actives have a fitted effect of over 50% in size
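Yeast expressing TDP-43 (pregrown in raffinose, seeded at OD600=0.02 in galactose medium) exposed to compounds 24 hr at 30 deg C. Growth read by BacTiter-Glo luminescence; rescue of toxicity appears as increased signal.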
FUS suppressor: FUS proteinopathy suppression in yeast; S. cerevisiae FUS-expressing, growth rescue, OD600, 24 h; Potency, µM (series often up to 76.6 µM), most hits filed as activators; 390,000 tested, 0.24% active;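 note: potency is the fitted concentration of half-maximal effect; plate controls were DMSO vehicle for no effect and reference control for full effect; nearly all actives have a fitted effect of over 55% in size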
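S. cerevisiae expressing FUS from galactose induction served as the toxicity model. Growth after 24hr at 30C, read as absorbance at 600 nm, indicates suppression of toxicity; compounds dosed at several concentrations.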
aSyn rescue: inhibitors of alpha-synuclein toxicity in yeast. Yeast expressing alpha-synuclein, growth rescue, BacTiter-Glo, 24 h. Potency, µM (titrated, usually from 46.1 µM), without a hit: at the top dose growth rescue (activation), usual class: activators. 370,000 tested, 0.14% active. AID 652106; note: potency is the fitted concentration of half-maximal effect; % of control where 0% means no effect; nearly all actives have a fitted effect of over 65% in size
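Screening used galactose-induced yeast with toxic alpha-synuclein levels, exposed to compound for 24 hr at 30 deg C. Cell growth, read with BacTiter-Glo luminescence, gave the measured signal.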
pAkt inh: inhibitors of Akt phosphorylation; Neuro2A IGF-stimulated pAkt S473 HTRF, 20 min; active compounds read low; activity change, % for hits at 50 µM; 360,000 tested, 0.32% active; AID 651550; in the data active = activity change below about -80%; inconclusive = mostly about -51% to -80%; note: % is set by controls: 0 for no effect and ±100 for the full control effect
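Single-point screen (50 µM final compound) in Neuro2A cells stimulated 20 min with 6 nM IGF at 37 deg C. After lysis, Ser473-phosphorylated Akt read by HTRF (ex 330 nm, em 615/665 nm) as the 665/615 ratio.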
Abeta rescue: A-beta toxicity reversal in yeast; yeast expressing A-beta42, growth rescue, OD600, 48 h; response scale: 0% DMSO, 100% iron-clioquinol control; 410,000 tested, 0.063% active; AID 1347071; Potency, µM (doses to about 46.1 µM), actives largely listed as activators; note: potency is the fitted concentration of half-maximal effect; nearly all actives have a fitted effect of over 55% in size
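Yeast growth medium received pinned compounds, then yeast cells expressing toxic A-beta were added; plates incubated at 30 C for 48 hr. Growth read as absorbance at 600 nm, normalized to DMSO and equimolar FeCl3 plus clioquinol controls.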
Starred values were filed as active, the others as inactive; i = inactive; ? = inconclusive; · = no result given; ! = not active in a repeat; [ ] = remark or other dose. Rows were chosen to be rich in hits. Some 2.3% of all compounds tested hit in one or more screens of this group. Unless noted, calls come from the whole dose curve; as a rule, active = well fitted curve in the direction sought with a large enough effect; inconclusive = small, poorly fitted or top-dose-only effect, or another doubt; inactive = no such curve, though single readings can be large; an effect the other way counts as inactive or inconclusive.

SMILES | TDP-43 yeast inh | FUS suppressor | aSyn rescue | pAkt inh | Abeta rescue
CC(C)(C)C(=O)Nc1nnc(SCc2ccc(F)cc2)s1 | 17.8µM* | i | · | · | ?
C[n+]1ccc(/C=C/c2ccc(C=S)cc2)c2ccccc21 | · | · | -8.1% | · | ·
CCc1nc(NCc2ccc3c(c2)OCO3)c2oc3ccccc3c2n1 | 11.2µM* | i | -11.9% | i | i
CC(C)c1cnc2c(c1SCc1cccc(C(F)(F)F)c1)c(=O)n(C)c(=O)n2C | 16.0% | i | · | · | i
CCOC(=O)c1[nH]c(C)c(CCC(=O)O)c1C | 18.4% | i | 3.0% | i | i
CC(C)(C)c1csc(NC(=O)c2ccc(Cl)s2)n1 | ? | i | -35.4% | i | i
CCc1c(-c2ccccc2)nc2ccccc2c1C(=O)NCCc1ccccc1 | 32.8% | i | · | · | i
N#C/C(=C\c1ccccn1)c1nc2ccccc2s1 | 17.8µM* | i | 12.8% | i | ?
CCCCN(CC)CCNC(=O)C1CCN(c2nnc(C)c3c(C)n(-c4ccc(C)cc4)nc23)CC1 | 5.6% | i | · | · | i
Cc1ccc(C)c(S(=O)(=O)N(C)Cc2cccs2)c1 | ? | · | ? | i | i
Cc1ccc(Cl)cc1Nc1nn2c(=O)c3ccc(C(=O)Nc4ccc(F)cc4)cc3nc2s1 | 20.9% | i | · | · | i
COc1ccc(CCNc2nc(SCc3ccccc3Cl)nc3ccccc23)cc1OC | 0.4% | i | · | · | i
O=C(COc1ccc([N+](=O)[O-])cc1)Nc1cccnc1 | -9.2% | i | 4.8% | i | i
CCCCOC(=O)c1ccc(N)cc1 | ? | i | 0.3% | i | i
CCOC(=O)c1c(SCC(=O)Nc2nc3ccc(C)cc3s2)nc(=O)[nH]c1C | 17.8% | i | · | · | i
O=C(CC(O)CCc1ccccc1)c1ccc(O)cc1 (configuration not stated) | 10µM* | i | -0.6% | i | ?
Fc1cccc(Cc2c(-c3ccco3)nc3c(Cl)cc(C(F)(F)F)cn23)c1 | 12.6µM* | i | 12.0% | i | i
COc1cc(C(=O)N2CCC(N3CCCCCC3)CC2)cc(OC)c1OC | -8.5% | i | -1.5% | -122.0%* | i
COc1ccc2c(c1)OC[C@H]1[C@H]2N2C(=O)c3cc(F)ccc3NC(=O)[C@@]2(C)[C@H]1c1ccccc1 | 20µM* | i | 7.7% | i | i
O=C(Cc1c(Cl)cccc1Cl)Nc1ccncc1Cl | 11.2µM* | i | 1.9% | i | i
CCOC(=O)c1c(C)oc2c1C(=O)c1ccccc1C2=O | 3.16µM* | i | -3.8% | i | i
CC(C)NC(=O)C(=O)Nc1ccc2c(c1)N(S(=O)(=O)c1cccs1)CCC2 | 18.0% | i | -3.9% | i | i
CC1(OC(=O)c2ccco2)C(=O)C=C2C=C(C3CC3)OC=C2C1=O (configuration not stated) | 11.2µM* | i | -12.3% | i | i
O=C(NCCc1ccccc1)c1ccc(-c2ccc(F)cc2)o1 | 20µM* | i | 0.4% | i | i
COc1cccc(C(=O)Nc2c(C(=O)NC(C)(C)C)oc3ccccc23)c1 | 17.8µM* | i | · | · | i
SMILES | TDP-43 yeast inh | FUS suppressor | aSyn rescue | pAkt inh | Abeta rescue
CC(=O)Nc1ccc(-c2csc(NC(=O)c3ccc(C)o3)n2)cc1 | 24.3% | 28.2µM* | -10.9% | · | i
COc1ccc(-c2nnc(-c3cccnc3)o2)cc1 | 22.4µM* | i | -16.8% | i | i
Cc1ccc(Cc2c(-c3ccco3)nc3ccc(C)cn23)cc1 | ? | i | 19.4% | i | i
NC(=O)c1ccc(Cc2ncc(C(F)(F)F)cc2Cl)s1 | 0.4% | i | -2.1% | -106.1%* | i[9.22 µM]
COc1cc(-c2cc(OC)c3c(C)oc(C)c3c(=O)c2)ccc1OC(=O)c1ccccc1C | 20µM* | ? | · | · | i
O=S(=O)(/N=C(/Sc1ccccc1)c1ccccc1)c1ccc(Cl)cc1 | · | · | 8.6% | · | ·
Cc1ccc(-c2nc3c(c(SCc4ccc(Br)cc4)n2)Cc2c(CO)cnc(C)c2O3)cc1 | 0.0% | i | · | · | i
Cc1cccc(C(=O)N2CCC(=O)N(C(COCc3ccc(Cl)cc3)Cc3ccccc3)CC2)c1 (configuration not stated) | 35.5µM* | ? | ? | i | i
Cc1cc(Nc2ccccc2)n(-c2cccc(Cl)c2)n1 | 14.1µM* | i | -8.6% | i | i
Cc1ccc(NC(=O)C2CCN(C(=O)c3cnn(-c4ccccc4)c3-n3cccc3)CC2)cc1C | 0.0% | i | · | · | i
CN1CCN(C(=O)c2ccc(Cn3cc(Cl)cn3)o2)CC1 | 9.7% | i | -9.0% | i | i
COc1cc(C2Nc3ccccc3C(=O)N2Cc2ccccc2)ccc1OCc1ccccc1 (configuration not stated) | · | · | 1.3% | · | ·
CC(C)c1nn2c(=O)cc(COC(=O)c3cccs3)nc2s1 | 12.1% | i | · | · | i
COc1ccc(CCNC(=O)c2ccc3c(Cl)c4c(nc3c2)CCCC4)c(OC)c1 | 35.5µM* | i | · | · | i
COc1ccc(NC(=O)COC(=O)CCCN2C(=O)c3ccccc3C2=O)cc1Cl | 35.5µM* | · | 18.0% | i | i
C=CCNc1nc(N)c([N+](=O)[O-])c(Nc2ccccc2OC)n1 | 15.8µM* | i | 6.0% | i | i
COc1cccc(C2c3[nH]c4ccccc4c3C[C@H]3C(=O)N(c4ccccc4C(=O)N4CCC(C(=O)O)CC4)C(=O)N23)c1 (some centres not stated) | 15.8% | 28.2µM* | 3.0% | i | i
O=C(CCn1c(=O)c2cccn2c2cccnc21)N1CCN(c2cccc(Cl)c2)CC1 | 20µM*! | i | 18.3% | i | i
O=c1oc2ccccc2c2oc3cc(O)c(O)cc3c12 | -15.7% | 8.91µM* | 2.3% | i | i
Clc1nnc(NC2CCCCC2)c(Cl)c1Cl | 22.4µM* | i | ? | i | i
O=C(CCOc1ccccc1)N(Cc1cccnc1)c1nc2c(F)cccc2s1 | 4.5% | i | · | · | i
CCOC(=O)[C@@H]1[C@H]2COc3cc(OC)ccc3[C@H]2N2C(=O)N(c3ccc(Cl)cc3)C(=O)[C@]12C | 19.3% | ? | 9.4% | i | i
Cc1cccc(C(=O)N2CCC(=O)N([C@H](COCc3ccc(Cl)cc3)Cc3ccccc3)CC2)c1 | 15.8µM* | ? | 21.9% | i | i
Cc1ccccc1-n1c(SCc2ccc(Cl)cc2)nc2[nH]ncc2c1=O | 17.2% | ? | · | · | i
CCOC(=O)C1CCN(C(=S)Nc2ccccc2)CC1 | -11.4% | i | -1.7% | i | i
CCOC(=O)C(=CNc1cc(C)nn1-c1ccccc1)C(=O)OCC | -2.0% | i | 1.9% | i | i
CCOCCCn1c(SCC(=O)Nc2ccccc2OC)nc2c(oc3ccccc32)c1=O | 22.4µM* | ? | · | · | i
